Measured values taken from PubChem BioAssay AID1949 (Southern Research Institute, 2009).
Screen size: about 100,000 compounds; about 1,600 (1.6%) were called active. Inconclusive results (about 3%) are left out. A selection follows. Unmarked numbers belong to inactive results. No rule for the calls is given here.

Experiment: Mycobacterium tuberculosis H37Rv growth inhibition, cell based, confirmatory dose response (AID 1949);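 as to inhibition: bacteria grown 7 days with compound before Alamar blue readout; 0% = untreated bacteria wells and 100% = bacteria with saturating antibiotic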
Settings: M. tuberculosis H37Rv growth inhibition; stronger effect = higher value

Row | SMILES | inhibition
1 | CCOc1ccc(N2C(=O)CC(NCCNC(=O)c3ccc(Cl)cc3)C2=O)cc1 (configuration not stated) | 2.16%
2 | Cc1cc(C(=O)NC2CCCc3ccccc32)no1 (configuration not stated) | inactive
3 | COc1ccc(NC(=O)CSc2nnnn2-c2ccccc2Cl)c(OC)c1 | inactive
4 | Cc1sc2ncnc(SCC(=O)NCC3CCCO3)c2c1-c1ccc(Cl)cc1 (configuration not stated) | 2.71%
5 | CS(=O)(=O)NC1c2cccc3cccc(c23)C1N1CCCCC1 (configuration not stated) | inactive
6 | CC1CN(C(=O)C(C)Oc2ccc(Cl)cc2Cl)CC(C)O1 (configuration not stated) | inactive
7 | Cc1ccc(-c2nn(C)c(=O)c3ccccc23)cc1CNC(=O)c1cccs1 | inactive
8 | Cc1cc(Oc2coc3cc(OCC(=O)Nc4ccccc4)ccc3c2=O)cc(C)c1Cl | inactive
9 | COc1cc(C(=O)Nc2ccccc2C(=O)NCCc2ccccc2)cc(OC)c1OC | inactive
10 | Cn1nc([N+](=O)[O-])nc1Sc1nnc(-c2ccccc2)o1 | 49.7%
11 | COc1ccc(-c2cc(C(=O)O)c3cc(Br)ccc3n2)c(OC)c1 | inactive
12 | CN1CCCC1c1cccnc1N (configuration not stated) | 1.61%
13 | COc1ccc(NC(=S)N2CCN(c3ccc(F)cc3)CC2)c(OC)c1 | inactive
14 | O=[N+]([O-])c1ccccc1S(=O)(=O)N1CCN(c2ncccn2)CC1 | inactive
15 | Cc1ccc(-c2nnc(Nc3cccc(O)c3)c3ccccc23)cc1S(=O)(=O)NC(C)(C)CO | inactive
16 | COC(=O)c1cccc(NC(=O)CCN2C(=O)c3ccccc3C2=O)c1 | inactive
17 | O=C(c1cc2n(n1)C(C(F)(F)F)CC(c1ccccc1)N2)N1CCCc2ccccc21 (configuration not stated) | inactive
18 | Cc1ccc(Nc2nc(CSc3nnc(-c4ccccc4)o3)cs2)cc1 | inactive
19 | CCCN1CCN(CCCNC(=S)Nc2ccc(F)cc2)CC1 | inactive
20 | COc1ccc(C(=O)Nc2cccc(C(C)=O)c2)cc1I | inactive
21 | CC1(C)Cc2nc3sc4c(=O)n(CC(=O)c5ccccc5)cnc4c3cc2CO1 | 0.12%
22 | CC1(C)NC(=O)N(CCCSc2ccc(Cl)cc2)C1=O | 4.37%

Row | SMILES | inhibition
23 | Cc1ccc(NC(=O)c2cccc(F)c2)cc1[N+](=O)[O-] | inactive
24 | CC1(C)Cc2nc(N3CCCC3)c(C#N)cc2CO1 | 1.56%
25 | O=C(NC(=S)Nc1ccc2c(c1)Cc1ccccc1-2)c1ccc(Br)cc1 | inactive
26 | CC(=O)c1cccc(NC(=O)N2CCN(C(c3ccccc3)c3ccccc3)CC2)c1 | inactive
27 | COc1ccccc1NC(=O)c1c(NC(=O)c2ccccc2C)sc2c1CCCC2 | inactive
28 | COc1ccc(Oc2ccc(NS(=O)(=O)c3ccc(NC(C)=O)cc3)cc2)cc1 | 0.37%
29 | O=C(CNC(=O)C1CCCCC1)NNC(=O)c1ccc(Cl)cc1Cl | inactive
30 | O=c1ccc2ccc(OCc3ccc(Br)cc3F)cc2o1 | inactive
31 | C=C1C2(C(=O)Nc3ccc(Br)cn3)CCC(C2)C1(C)C (configuration not stated) | 0.92%
32 | COc1ccc(S(=O)(=O)N(C)CC(=O)NC2CCCCC2)cc1C | 2.13%
33 | CCn1c(SCC(=O)Nc2cccc(F)c2C)nnc1-c1ccc(OC)cc1 | inactive
34 | Cc1ccc(-c2cc(C(=O)NC3=NCCS3)c3cc(Br)ccc3n2)o1 | 3.59%
35 | Cc1cccc(-n2c(CCc3ccccc3)nnc2SCC(=O)Nc2c(C)cc(C)cc2C)c1 | 7.24%
36 | O=[N+]([O-])c1ccc(NC(=S)NCCCn2ccnc2)cc1 | inactive
37 | COc1ccc(C)cc1N(CC(=O)NCc1ccc(Cl)cc1Cl)S(C)(=O)=O | inactive
38 | O=S(=O)(NCCSc1ccccn1)c1ccc(Br)cc1 | 5.4%
39 | CCCCc1ccc(NC(=O)c2ccc3ccccc3c2)cc1 | 0.83%
40 | COc1ccc(N2CCN(c3nc(NCCc4ccc(OC)c(OC)c4)nc(N4CCOCC4)n3)CC2)cc1 | 40.6%
41 | CCCCc1ccc(NC(=S)N2CCN(C(=O)c3ccco3)CC2)cc1 | inactive
42 | O=C(c1cccs1)N1N=C(c2cccs2)CC1c1cccs1 (configuration not stated) | inactive
43 | CCOc1ccc(C(=O)c2oc3ccccc3c2NC(=O)C2COc3ccccc3O2)cc1 (configuration not stated) | inactive
44 | O=C(NCc1ccccn1)Nc1ccc2c(c1)OCO2 | inactive

Row | SMILES | inhibition
45 | Cc1onc(-c2ccccc2Cl)c1C(=O)Nc1nc2ccc(Cl)cc2s1 | inactive
46 | COc1ccc2nc(NC(=O)CN3CCCCC3)sc2c1 | 3.2%
47 | CCSc1nc(-c2cccs2)cc(-c2cccs2)c1C#N | 5.48%
48 | CCCC(C)c1nnc(NC(=O)CSCc2ccccc2)s1 (configuration not stated) | inactive
49 | CC(C)NCC(O)Cn1c2c(c3ccccc31)CCCC2=O (configuration not stated) | inactive
50 | CCN(CC)CCCNC(=S)Nc1ccc(Br)cc1 | 1.11%
51 | CS(=O)(=O)N(CC(=O)Nc1ccccc1C(=O)N1CCCC1)c1cccc(F)c1 | inactive
52 | Cc1ccc(CN2CCC(N3CCN(c4ccccc4F)CC3)CC2)cc1 | inactive
53 | COc1ccc(S(=O)(=O)N(C(C)=O)c2ccc3oc4c(c3c2)CCCC4)cc1[N+](=O)[O-] | 6.65%
54 | O=C(CCCCC(=O)NC1=NCCS1)NC1=NCCS1 | 1.73%
55 | Cc1cc(Cl)ccc1OCC(=O)NCCCn1ccnc1 | inactive
56 | COc1ccc(OC)c(NC(=O)c2cccc(F)c2)c1 | inactive
57 | CCC(=O)Nc1nnc(SCC(=O)Nc2cccc(Cl)c2)s1 | inactive
58 | CC1=CC(c2ccc(Cl)cc2)n2ncnc2N1 (configuration not stated) | inactive
59 | Cc1cc(C)c(NC(=O)COc2ccc(-c3ccccc3)cc2)c(C)c1 | 0.67%
60 | CN1C(=O)C2C(C1=O)N1C(c3cccs3)C3C(=O)N(C)C(=O)C3N1C2c1cccs1 (configuration not stated) | inactive
61 | Cc1nnc(SCC(=O)Nc2cccc(Cl)c2Cl)n1-c1ccc(F)cc1 | 32.3%
62 | Cc1cc(NC(=O)Cc2ccc(Br)cc2)no1 | inactive
63 | O=C(CSc1nc2ccccc2[nH]1)Nc1ccc(Cl)cn1 | inactive
64 | Cc1c(NC(=O)CSc2nnnn2-c2ccc(O)cc2)c(=O)n(-c2ccccc2)n1C | inactive
65 | Cc1ccc(CC(=O)Nc2ccc(S(=O)(=O)N3CCC(C)CC3)cc2)cc1 | inactive
66 | COc1cc(S(=O)(=O)NC(c2ccccc2)c2ccccc2)ccc1Cl | inactive

Row | SMILES | inhibition
67 | O=C(CSc1nnc(-c2ccncc2)n1-c1ccccc1)c1ccc(Cl)cc1 | inactive
68 | COc1ccc(CC(=O)NC(=S)N2CCOCC2)cc1 | 2.63%
69 | COc1ccc(Cl)cc1C(=O)Nc1cc(C(F)(F)F)ccc1N1CCOCC1 | inactive
70 | C=CCc1cc(OC)ccc1OCCN1CCN(C)CC1 | inactive
71 | O=C(c1csc2c1CCCC2)N1CCC2(CC1)OCCO2 | inactive
72 | C=CCN(c1ccc(C(=O)Nc2ccccc2-c2ccccc2)cc1)S(C)(=O)=O | inactive
73 | CCc1ccc(OC(C)c2nnc(SCC(=O)Nc3ccc(C)c(C)c3)n2CC)cc1 (configuration not stated) | 1.06%
74 | COc1ccc(OC)c(C2C(C#N)=C(N)OC(c3ccccc3)=C2C#N)c1 (configuration not stated) | inactive
75 | Cc1ccc(C(=O)CCC(=O)Nc2ccccc2C)cc1C | inactive
76 | Cc1ccc(NC(=O)CSc2nnc(N)s2)cc1 | inactive
77 | COc1ccccc1CNC(=O)c1cc(OC)c(OC)cc1OC | 2.59%
78 | N#Cc1ccc(NC(=S)NCCN2CCOCC2)cc1 | inactive
79 | CC(C(=O)Nc1cccc(C(F)(F)F)c1)N(c1ccc(Oc2ccccc2)cc1)S(C)(=O)=O (configuration not stated) | 12.4%
80 | O=C(C1CCN(C(=S)NC2CC2)CC1)N1CCCCCC1 | inactive
81 | Cc1ccc(C(C)C)c(OCC(=O)NNC(=S)NCCc2ccccc2)c1 | inactive
82 | COc1ccc(CNC(=O)C2CCCN2CCc2ccccc2)cc1OC (configuration not stated) | 4.85%
83 | CCOC(=O)c1ccc(NC(=S)NNc2nc(C)cc(C)n2)cc1 | inactive
84 | CCOC(=O)C1=C(C)N=c2s/c(=C\c3c4ccccc4cc4ccccc34)c(=O)n2C1c1ccccc1Cl (configuration not stated) | inactive
85 | Cc1cc(C)cc(C(=O)Nc2ccc(CN3CCOCC3)cc2)c1 | inactive
86 | CC(C)(C)C1(c2ccccc2)NC(=O)NC1=O (configuration not stated) | 0.0333%
87 | CCN(CC)CC(=O)Nc1ccccc1OC | inactive
88 | OCCNCCOc1ccc2ccccc2c1Br | inactive

Row | SMILES | inhibition
89 | N#C/C(=C\C=C\c1ccccc1Cl)c1nc2ccccc2[nH]1 | inactive
90 | C=CCn1c(SCC#CCO)nc2ccccc2c1=O | inactive
91 | COc1ccccc1CCNC(=O)c1ccc(COCC(F)(F)C(F)F)cc1 | inactive
92 | CCCCOc1cccc(C(=O)NC(=S)Nc2cccnc2)c1 | inactive
93 | Cc1ccc(SCC(=O)Nc2ccc(S(=O)(=O)Nc3cccc(C(F)(F)F)c3)cc2)cc1 | inactive
94 | CCc1ccc(-n2c(C)cc(C=NO)c2C)cc1 | 17.1%
95 | COc1ccc(S(=O)(=O)N(CC(=O)NC2CC3CCC2C3)c2ccccc2)cc1OC (configuration not stated) | inactive
96 | O=C1C2CCCCC2C(=O)N1c1n[nH]c(CCc2ccccc2)n1 (configuration not stated) | inactive
97 | CCc1cccc(C)c1NC(=O)CN(c1ccc(C)c(C)c1)S(=O)(=O)c1ccc(Cl)cc1 | inactive
98 | COc1ccc(NC(=S)N2CCN(Cc3cccc(F)c3)CC2)c(OC)c1 | inactive
99 | O=C(NCc1ccc2c(c1)OCO2)Nc1ccc([N+](=O)[O-])cc1 | inactive
100 | c1ccc2c(c1)nc(-c1cscn1)n2Cc1ccc(-c2nn[nH]n2)cc1 | inactive
101 | COc1ccc(S(=O)(=O)Nc2cccnc2)cc1C | inactive
102 | COc1cc(NC(=O)c2ccc(F)cc2)ccc1NC(=O)C(C)C | inactive
103 | O=C(c1cn(-c2ccccc2)nc1-c1cccnc1)n1nnc2ccccc21 | 2.67%
104 | COc1ccc([N+](=O)[O-])cc1NC(=O)c1cc(-c2ccc(OC)c(OC)c2)nc2ccccc12 | inactive
105 | CCCN1CCN(C(=O)c2ccncc2)CC1 | 1.8%
106 | COc1ccc2c(c1)sc1nc(-c3cc4cccc(OC)c4oc3=O)cn12 | inactive
107 | Cc1ccc(OCCSC2=NN2c2cc(C)nc(N)n2)cc1 | inactive
